Laboratory results as given in paper PMC7862700, “An all-to-all approach to the identification of sequence-specific readers for epigenetic DNA modifications on cytosine”.

Legend:
Assay in all cases: DAPPL (digital affinity profiling via proximity ligation, sequencing); 10 mM Tris-HCl pH 7.5, 50 mM NaCl, 1 mM DTT, 4% glycerol, room temperature, 30 min; GST-TFs on glutathione beads, 16-mer random dsDNA library, 0.1% formaldehyde crosslink after washing; high values mean tight binding
FLI1 = target: T1, FLI1 (Homo sapiens, UniProt Q01543 1-452); details: protein: recombinant; tags: N-terminal GST; dsDNA, one strand shown
T1 sequence: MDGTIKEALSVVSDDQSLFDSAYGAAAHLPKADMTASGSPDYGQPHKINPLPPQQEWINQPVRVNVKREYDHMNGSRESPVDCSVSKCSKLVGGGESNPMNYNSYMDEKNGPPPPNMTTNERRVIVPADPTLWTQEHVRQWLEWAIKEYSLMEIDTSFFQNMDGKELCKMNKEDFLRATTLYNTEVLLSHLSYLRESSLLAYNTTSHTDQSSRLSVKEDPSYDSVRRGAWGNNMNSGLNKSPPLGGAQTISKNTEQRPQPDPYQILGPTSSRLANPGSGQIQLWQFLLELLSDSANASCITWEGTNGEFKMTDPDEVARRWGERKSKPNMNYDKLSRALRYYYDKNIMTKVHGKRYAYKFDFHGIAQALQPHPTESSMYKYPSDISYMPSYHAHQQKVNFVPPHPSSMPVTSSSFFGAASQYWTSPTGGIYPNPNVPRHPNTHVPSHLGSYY
In short: (§1)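 Sequencing on an Illumina NextSeq500 followed washing, crosslinking with 0.1% formaldehyde, proximity ligation (BsaI/T4 ligase, 1 h, 37 °C) and PCR amplification of pools that had been incubated for 30 min at room temperature with 200 nmole of a random double-stranded 16-mer DNA library in Tris/NaCl/DTT/glycerol buffer. Each pool held DNA-barcoded human transcription factors, expressed in yeast as GST fusions and captured on glutathione beads, plus a tag-only sample. Binding signal is a hexamer's read frequency for a factor divided by its frequency in the tag-only sample.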

ELK1 = target: T2, ELK1 (Homo sapiens, UniProt P19419 1-428); details: protein: recombinant; tags: N-terminal GST; dsDNA, one strand shown
T2 sequence: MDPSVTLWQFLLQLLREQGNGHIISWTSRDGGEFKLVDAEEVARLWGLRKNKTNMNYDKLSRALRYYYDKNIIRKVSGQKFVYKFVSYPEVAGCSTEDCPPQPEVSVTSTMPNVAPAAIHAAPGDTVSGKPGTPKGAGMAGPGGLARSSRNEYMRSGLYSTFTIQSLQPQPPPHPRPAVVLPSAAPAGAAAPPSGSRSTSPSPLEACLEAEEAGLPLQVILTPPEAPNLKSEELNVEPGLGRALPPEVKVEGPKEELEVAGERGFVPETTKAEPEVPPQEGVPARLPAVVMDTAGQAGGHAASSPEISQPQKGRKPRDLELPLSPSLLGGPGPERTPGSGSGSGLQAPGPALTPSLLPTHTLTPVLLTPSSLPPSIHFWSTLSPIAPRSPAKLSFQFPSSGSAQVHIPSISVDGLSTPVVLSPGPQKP
In short: as §1

GABPA = target: T3, GABPA (Homo sapiens, UniProt Q06546 1-454); details: protein: recombinant; tags: N-terminal GST; dsDNA, one strand shown
T3 sequence: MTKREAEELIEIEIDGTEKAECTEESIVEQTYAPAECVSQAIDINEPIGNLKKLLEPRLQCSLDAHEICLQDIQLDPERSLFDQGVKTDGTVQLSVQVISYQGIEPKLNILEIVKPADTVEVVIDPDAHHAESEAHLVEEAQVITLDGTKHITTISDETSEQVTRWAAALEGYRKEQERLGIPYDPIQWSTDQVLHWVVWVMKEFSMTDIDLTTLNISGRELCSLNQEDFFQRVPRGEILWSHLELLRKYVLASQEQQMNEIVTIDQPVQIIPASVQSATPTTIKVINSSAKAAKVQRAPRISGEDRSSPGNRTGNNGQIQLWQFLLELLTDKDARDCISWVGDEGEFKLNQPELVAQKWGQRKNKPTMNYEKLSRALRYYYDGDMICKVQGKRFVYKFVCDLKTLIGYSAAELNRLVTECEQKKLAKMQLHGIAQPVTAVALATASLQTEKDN
In short: as §1

ERG = target: T4, ERG (Homo sapiens, UniProt P11308 1-479); details: protein: recombinant; tags: N-terminal GST; dsDNA, one strand shown
T4 sequence: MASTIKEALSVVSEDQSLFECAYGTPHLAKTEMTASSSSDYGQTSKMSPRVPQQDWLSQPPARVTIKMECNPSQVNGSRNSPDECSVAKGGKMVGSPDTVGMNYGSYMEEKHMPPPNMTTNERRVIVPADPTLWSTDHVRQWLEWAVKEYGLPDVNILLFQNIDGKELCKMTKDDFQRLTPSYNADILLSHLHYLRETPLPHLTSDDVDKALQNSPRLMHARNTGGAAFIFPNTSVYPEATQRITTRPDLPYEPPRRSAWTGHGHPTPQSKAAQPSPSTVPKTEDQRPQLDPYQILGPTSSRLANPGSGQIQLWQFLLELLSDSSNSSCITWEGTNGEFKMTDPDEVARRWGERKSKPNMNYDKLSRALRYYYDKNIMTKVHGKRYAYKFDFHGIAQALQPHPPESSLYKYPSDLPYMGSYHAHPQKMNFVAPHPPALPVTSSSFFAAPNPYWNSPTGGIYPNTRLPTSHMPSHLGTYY
In short: as §1

ELF1 = ELF1 (Homo sapiens, UniProt P32519 1-619); details: protein: recombinant; tags: N-terminal GST; dsDNA, one strand shown
In short: as §1

EHF = target: T5, EHF (Homo sapiens, UniProt Q9NZC4 1-300); details: protein: recombinant; tags: N-terminal GST; dsDNA, one strand shown
T5 sequence: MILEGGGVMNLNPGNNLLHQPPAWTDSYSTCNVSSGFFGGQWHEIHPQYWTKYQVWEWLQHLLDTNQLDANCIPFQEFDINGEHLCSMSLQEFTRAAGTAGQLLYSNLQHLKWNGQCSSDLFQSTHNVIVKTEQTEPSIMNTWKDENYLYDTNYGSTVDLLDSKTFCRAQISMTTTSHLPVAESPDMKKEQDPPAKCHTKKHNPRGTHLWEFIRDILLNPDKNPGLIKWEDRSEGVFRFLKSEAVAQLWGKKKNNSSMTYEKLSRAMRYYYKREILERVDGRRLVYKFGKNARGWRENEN
In short: as §1

HSF1 = HSF1 (Homo sapiens, UniProt Q00613 1-529); details: protein: recombinant; tags: N-terminal GST; chain copies: 3; dsDNA, one strand shown
In short: as §1

ELF4 = ELF4 (Homo sapiens, UniProt Q99607 1-663); details: protein: recombinant; tags: N-terminal GST; dsDNA, one strand shown
In short: as §1

ELK4 = target: T6, ELK4 (Homo sapiens, UniProt P28324-2 1-405); details: protein: recombinant; tags: N-terminal GST; dsDNA, one strand shown
T6 sequence: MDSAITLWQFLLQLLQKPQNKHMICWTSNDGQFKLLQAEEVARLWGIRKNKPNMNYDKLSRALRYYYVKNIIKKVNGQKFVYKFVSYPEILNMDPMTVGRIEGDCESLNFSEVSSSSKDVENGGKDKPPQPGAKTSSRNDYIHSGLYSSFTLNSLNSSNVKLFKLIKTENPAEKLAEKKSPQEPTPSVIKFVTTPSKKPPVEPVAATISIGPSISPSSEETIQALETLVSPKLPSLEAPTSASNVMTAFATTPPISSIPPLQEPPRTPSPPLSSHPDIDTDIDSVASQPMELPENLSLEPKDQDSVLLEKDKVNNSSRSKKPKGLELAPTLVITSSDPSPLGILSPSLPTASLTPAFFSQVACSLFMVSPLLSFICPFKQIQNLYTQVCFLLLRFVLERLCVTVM
In short: as §1

Sequence of HSF1 (Q00613 whole entry): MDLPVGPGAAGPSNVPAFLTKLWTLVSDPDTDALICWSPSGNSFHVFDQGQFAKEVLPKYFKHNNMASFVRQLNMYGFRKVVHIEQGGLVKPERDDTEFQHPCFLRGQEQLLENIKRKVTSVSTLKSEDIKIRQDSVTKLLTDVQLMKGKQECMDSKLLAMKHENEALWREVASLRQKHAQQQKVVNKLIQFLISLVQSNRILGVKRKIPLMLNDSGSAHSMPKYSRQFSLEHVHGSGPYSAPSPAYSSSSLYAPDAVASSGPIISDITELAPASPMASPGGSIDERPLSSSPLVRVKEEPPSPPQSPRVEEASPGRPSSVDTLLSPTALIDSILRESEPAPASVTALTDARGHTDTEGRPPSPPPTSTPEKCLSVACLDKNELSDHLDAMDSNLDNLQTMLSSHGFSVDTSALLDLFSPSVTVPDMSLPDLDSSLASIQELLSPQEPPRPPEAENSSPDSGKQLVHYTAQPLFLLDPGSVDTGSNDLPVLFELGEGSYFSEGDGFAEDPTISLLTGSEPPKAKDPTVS
Sequence of ELF4 (Q99607 whole entry): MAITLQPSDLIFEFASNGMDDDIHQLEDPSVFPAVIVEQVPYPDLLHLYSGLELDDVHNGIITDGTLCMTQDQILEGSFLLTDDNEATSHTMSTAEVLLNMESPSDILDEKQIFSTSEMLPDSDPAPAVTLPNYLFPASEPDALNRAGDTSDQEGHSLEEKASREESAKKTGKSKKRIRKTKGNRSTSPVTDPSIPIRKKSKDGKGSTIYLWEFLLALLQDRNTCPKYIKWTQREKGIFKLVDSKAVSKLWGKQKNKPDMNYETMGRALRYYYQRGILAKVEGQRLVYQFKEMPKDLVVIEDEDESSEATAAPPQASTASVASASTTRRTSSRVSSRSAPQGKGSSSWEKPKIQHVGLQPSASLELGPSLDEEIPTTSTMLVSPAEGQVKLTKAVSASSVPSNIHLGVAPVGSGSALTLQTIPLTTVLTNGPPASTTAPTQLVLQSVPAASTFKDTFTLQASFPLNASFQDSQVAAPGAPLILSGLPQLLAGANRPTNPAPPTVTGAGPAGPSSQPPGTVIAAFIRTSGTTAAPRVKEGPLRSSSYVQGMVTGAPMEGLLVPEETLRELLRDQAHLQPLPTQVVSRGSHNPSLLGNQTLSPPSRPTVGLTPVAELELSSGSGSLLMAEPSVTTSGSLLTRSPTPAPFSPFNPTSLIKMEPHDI
Sequence of ELF1 (P32519 whole entry): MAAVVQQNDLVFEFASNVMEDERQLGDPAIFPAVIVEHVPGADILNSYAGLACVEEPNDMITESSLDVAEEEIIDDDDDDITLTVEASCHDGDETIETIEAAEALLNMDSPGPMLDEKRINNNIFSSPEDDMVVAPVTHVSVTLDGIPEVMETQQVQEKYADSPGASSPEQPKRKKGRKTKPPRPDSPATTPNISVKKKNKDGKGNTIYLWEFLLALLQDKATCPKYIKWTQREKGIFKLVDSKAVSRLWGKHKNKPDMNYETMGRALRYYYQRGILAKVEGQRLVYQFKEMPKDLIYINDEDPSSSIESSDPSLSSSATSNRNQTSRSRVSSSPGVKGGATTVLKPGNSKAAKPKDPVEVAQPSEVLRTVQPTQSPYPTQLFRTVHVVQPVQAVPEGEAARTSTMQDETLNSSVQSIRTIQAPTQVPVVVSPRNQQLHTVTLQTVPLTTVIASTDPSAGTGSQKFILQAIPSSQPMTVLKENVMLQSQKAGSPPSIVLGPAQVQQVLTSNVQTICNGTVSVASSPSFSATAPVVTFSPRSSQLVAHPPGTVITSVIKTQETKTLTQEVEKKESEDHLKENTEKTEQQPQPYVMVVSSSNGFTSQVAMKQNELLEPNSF

With AGAACA the binding signal (FLI1) was 1.06 fold enrichment (6-mer frequency, TF over GST control), the binding signal (ELK1) was 1.06 fold enrichment (6-mer frequency, TF over GST control) and the binding signal (GABPA) was 1.11 fold enrichment (6-mer frequency, TF over GST control). The binding signal (ERG) was 1.01 fold enrichment (6-mer frequency, TF over GST control), the binding signal (ELF1) was 1.07 fold enrichment (6-mer frequency, TF over GST control) and the binding signal (EHF) was 1.02 fold enrichment (6-mer frequency, TF over GST control). The binding signal (HSF1) was 2.37 fold enrichment (6-mer frequency, TF over GST control), the binding signal (ELF4) was 1.06 fold enrichment (6-mer frequency, TF over GST control) and the binding signal (ELK4) was 1.02 fold enrichment (6-mer frequency, TF over GST control).
